# Experimental data taken from PubChem BioAssay (NCI).
# About 79,000 compounds went through this panel and 15% of them were active in at least one assay; those are over-represented in the sample as a whole. Values without a mark were called inactive. Active and inactive are the calls of the source. No stated cut-off is given here; in the data, active means growth inhibition above about 70%; inactive means the rest.
# What was measured:
# [1] = NCI Yeast Anticancer Drug Screen. Data for the rad52 strain (AID 147);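 further: 0% = growth of vehicle-treated control cultures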; conditions: S. cerevisiae rad52 mutant growth inhibition, active compounds read high
# In short: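 Genetically altered yeast (DNA damage repair defect) treated with compound; inhibition calculated relative to vehicle.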
# [2] = NCI Yeast Anticancer Drug Screen. Data for the wt1 strain (AID 149);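 further: 0% = growth of vehicle-treated wt1 cultures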; conditions: S. cerevisiae wt1 strain (SPY 50644) growth inhibition, active compounds read high
# In short: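 Growth inhibition read against vehicle controls after compound exposure of the wt1 yeast strain.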
# [3] = NCI Yeast Anticancer Drug Screen. Data for the mgt1 strain (AID 153); conditions: S. cerevisiae mgt1 mutant growth inhibition, active compounds read high
# In short: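 Read-out: yeast growth inhibition vs vehicle control. Strain mgt1, drawn from a panel altered in DNA damage repair or cell cycle control.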
# [4] = NCI Yeast Anticancer Drug Screen. Data for the rad50 strain (AID 155);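 further: 0% = growth of vehicle-only cultures of the same strain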; conditions: S. cerevisiae rad50 strain growth inhibition, active compounds read high
# In short: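 Readout: growth inhibition relative to vehicle-treated cultures. Compound exposure was carried out in a genetically defined yeast strain deficient in DNA damage repair.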
# [5] = NCI Yeast Anticancer Drug Screen. Data for the mec2-1 strain (AID 157); conditions: S. cerevisiae mec2-1 strain, active compounds read high
# In short: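 Cells of the genetically defined mec2-1 yeast strain are incubated with test compound. Inhibition of growth is calculated against vehicle-treated controls.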
# [6] = NCI Yeast Anticancer Drug Screen. Data for the rad14 strain (AID 159);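 further: 0% = growth of vehicle-treated control cultures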; conditions: S. cerevisiae rad14 strain growth inhibition, active compounds read high
# In short: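 Growth inhibition vs vehicle controls; genetically altered yeast strain (DNA damage repair defect) treated with test compounds.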
# [7] = NCI Yeast Anticancer Drug Screen. Data for the sgs1 mgt1 strain (AID 161);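 further: 0% = growth of cultures given vehicle only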; conditions: S. cerevisiae sgs1 mgt1 strain, active compounds read high
# In short: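 Genetically altered yeast, compound exposure, growth inhibition relative to vehicle.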
# [8] = NCI Yeast Anticancer Drug Screen. Data for the CLN2oe strain (AID 163);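 further: 0% = growth of vehicle-only control cultures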; conditions: S. cerevisiae CLN2oe strain, active compounds read high
# In short: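 Strain altered in cell-cycle control, incubated with compound; growth compared to solvent-treated controls.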
# [9] = NCI Yeast Anticancer Drug Screen. Data for the bub3 strain (AID 167); conditions: S. cerevisiae bub3 mutant strain, active compounds read high
# In short: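 Readout: yeast growth inhibition, expressed relative to vehicle-only wells. The test organism is a mutant strain from a panel with lesions in DNA repair or checkpoint genes.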
# [10] = NCI Yeast Anticancer Drug Screen. Data for the wt2 strain (AID 169);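 further: 0% = growth of vehicle-treated yeast cultures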; conditions: S. cerevisiae wt2 strain growth inhibition, active compounds read high
# In short: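 Steps: yeast strain treated with compound; growth recorded; inhibition calculated relative to cultures given vehicle alone.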
# [11] = NCI Yeast Anticancer Drug Screen. Data for the mlh1 strain (AID 171);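 further: 0% = growth of vehicle-treated control cultures of the same strain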; conditions: S. cerevisiae mlh1 strain growth inhibition, active compounds read high
# In short: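 Yeast screen: mutant strain plus compound, growth scored against vehicle control wells.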
# [12] = NCI Yeast Anticancer Drug Screen. Data for the sgs1 strain (AID 173);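 further: 0% = growth of vehicle-only control cultures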; conditions: S. cerevisiae sgs1 mutant, active compounds read high
# In short: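 Inhibition of yeast growth served as the measure. The mutant strain was treated with each compound, and growth was normalised to cultures receiving vehicle alone.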
# [13] = NCI Yeast Anticancer Drug Screen. Data for the mlh1 rad18 strain (AID 175); conditions: S. cerevisiae mlh1 rad18 strain growth inhibition, active compounds read high
# In short: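 Compound-treated yeast growth, normalised to vehicle controls. Strain bears defined DNA repair mutations.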
# [14] = NCI Yeast Anticancer Drug Screen. Data for the rad18 strain (AID 177); conditions: S. cerevisiae rad18 mutant growth inhibition, active compounds read high
# In short: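 Inhibition values reflect reduced yeast growth compared with vehicle-treated controls, using a strain engineered with a DNA damage repair defect.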
# [15] = at 5.0 µM (retest, dose inferred, filed as 0.5)
# [16] = at 50.0 µM (retest, dose inferred, filed as 5.0)
smiles,measurement,setting,value
COc1cc(C2SCC(=O)N2c2ccc(-c3ccc(-n4c(-c5ccccc5)nc5ccccc5c4=O)cc3)cc2)cc(OC)c1OC (stereo not given),growth inhibition,[1]; at 1.2 µM,-3%
same,growth inhibition,[1]; at 3.7 µM,-1%
same,growth inhibition,[1]; at 11.0 µM,1%
same,growth inhibition,[1]; at 33.0 µM,1%
same,growth inhibition,[1]; at 100.0 µM,-5%
same,growth inhibition,[2]; at 1.2 µM,0%
same,growth inhibition,[2]; at 3.7 µM,0%
same,growth inhibition,[2]; at 11.0 µM,0%
same,growth inhibition,[2]; at 33.0 µM,-2%
same,growth inhibition,[2]; at 100.0 µM,-8%
same,growth inhibition,[3]; at 1.2 µM,-1%
same,growth inhibition,[3]; at 3.7 µM,0%
same,growth inhibition,[3]; at 11.0 µM,-2%
same,growth inhibition,[3]; at 33.0 µM,-3%
same,growth inhibition,[3]; at 100.0 µM,-7%
same,growth inhibition,[4]; at 1.2 µM,-2%
same,growth inhibition,[4]; at 3.7 µM,2%
same,growth inhibition,[4]; [15],-1%
same,growth inhibition,[4]; at 11.0 µM,1%
same,growth inhibition,[4]; at 33.0 µM,3%
same,growth inhibition,[4]; [16],13%
same,growth inhibition,[4]; at 50.0 µM,25.9%
same,growth inhibition,[4]; at 100.0 µM,1%
same,growth inhibition,[5]; at 1.2 µM,0%
same,growth inhibition,[5]; at 3.7 µM,0%
same,growth inhibition,[5]; [15],2%
same,growth inhibition,[5]; at 11.0 µM,2%
same,growth inhibition,[5]; at 33.0 µM,4%
same,growth inhibition,[5]; [16],3%
same,growth inhibition,[5]; at 50.0 µM,19.6%
same,growth inhibition,[5]; at 100.0 µM,-2%
same,growth inhibition,[6]; at 1.2 µM,0%
same,growth inhibition,[6]; at 3.7 µM,0%
same,growth inhibition,[6]; at 11.0 µM,4%
same,growth inhibition,[6]; at 33.0 µM,6%
same,growth inhibition,[6]; at 100.0 µM,4%
same,growth inhibition,[7]; [15],8%
same,growth inhibition,[7]; [16],7%
same,growth inhibition,[7]; at 50.0 µM,21.6%
same,growth inhibition,[8]; at 1.2 µM,5%
same,growth inhibition,[8]; at 3.7 µM,7%
same,growth inhibition,[8]; at 11.0 µM,9%
same,growth inhibition,[8]; at 33.0 µM,10%
same,growth inhibition,[8]; at 100.0 µM,-2%
same,growth inhibition,[9]; at 1.2 µM,-1%
same,growth inhibition,[9]; at 3.7 µM,4%
same,growth inhibition,[9]; [15],6%
same,growth inhibition,[9]; at 11.0 µM,17%
same,growth inhibition,[9]; at 33.0 µM,27%
same,growth inhibition,[9]; [16],73% (active)
same,growth inhibition,[9]; at 50.0 µM,71.7% (active)
same,growth inhibition,[9]; at 100.0 µM,41%
same,growth inhibition,[10]; at 1.2 µM,-1%
same,growth inhibition,[10]; at 3.7 µM,-2%
same,growth inhibition,[10]; at 11.0 µM,-2%
same,growth inhibition,[10]; at 33.0 µM,-3%
same,growth inhibition,[10]; at 100.0 µM,-8%
same,growth inhibition,[11]; at 1.2 µM,-1%
same,growth inhibition,[11]; at 3.7 µM,0%
same,growth inhibition,[11]; at 11.0 µM,1%
same,growth inhibition,[11]; at 33.0 µM,-1%
same,growth inhibition,[11]; at 100.0 µM,-3%
same,growth inhibition,[12]; at 1.2 µM,-3%
same,growth inhibition,[12]; at 3.7 µM,-1%
same,growth inhibition,[12]; at 11.0 µM,2%
same,growth inhibition,[12]; at 33.0 µM,-1%
same,growth inhibition,[12]; at 100.0 µM,-7%
same,growth inhibition,[13]; [15],6%
same,growth inhibition,[13]; [16],37%
same,growth inhibition,[13]; at 50.0 µM,19.4%
same,growth inhibition,[14]; at 1.2 µM,-3%
same,growth inhibition,[14]; at 3.7 µM,0%
same,growth inhibition,[14]; at 11.0 µM,0%
same,growth inhibition,[14]; at 33.0 µM,3%
same,growth inhibition,[14]; at 100.0 µM,1%
